Wnt act: Wnt/beta-catenin pathway activators, primary screen, cell-based, plate reader, single point. Wnt/beta-catenin reporter cell assay, activator. activation, % at 9.35 µM. actives 1.2% (n = 300,000). AID 743398, 2014; in the data active = activation above about 30%, passing the limit was not always enough; inconclusive = no clear call, values can overlap the other calls;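 note: 0% = neutral control wells and 100% = positive control wells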
esBAF inh: Bmi1 luciferase reporter increase in mESCs, primary screen, esBAF inhibitor project, mouse ES cells, Bmi1 luciferase knock-in, single point; actives 2% (n = 350,000); AID 602393, 2012; 24 h; 100% = twice the neutral-well signal; reporter increase, % at 12.5 µM; in the data active = activation above about 40%; inconclusive = no clear call, values can overlap the other calls;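 note: 0% = median of the plate's neutral control wells and 100% = double that signal; a rise in the Bmi1 reporter signal indicates esBAF inhibition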
MITF TRPM1 HTS: activators of MITF-driven TRPM1 promoter reporter, primary screen, cell-based, SK-MEL-5, luciferase, single point; SK-MEL-5 TRPM1-promoter luciferase, 24 h; % of positive control, neutral wells = 0; activation, % at 12.5 µM; actives 0.75% (n = 300,000); AID 588334, 2011;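 active = mean activation of at least 80% with every replicate also reaching 80%; inconclusive = mean reaches 80% but some replicate falls short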;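 note: 0% = neutral control wells and 100% = parthenolide positive control wells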
EWS-Fli inh: EWS/Fli-driven NR0B1 reporter inhibitors, primary screen, A673 cells, NR0B1 luciferase, luminescence, MLPCN library. inhibition, % at 12.6 µM. actives 0.67% (n = 350,000). viability-normalised. AID 651661, 2012;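 active = mean inhibition of at least 50% after viability correction, with every replicate also passing that limit; inconclusive = mean reaches 50% but only one of two replicates passes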;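 note: firefly luciferase signal divided by Alamar Blue viability fluorescence both relative to DMSO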
PAX8 reporter: inhibitors of PAX8-driven TPO luciferase reporter, primary screen, RMG-I cells, single concentration | SteadyGlo, 24 h | inhibition, % at 12.6 µM | actives 1.2% (n = 360,000) | AID 652154, 2013;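 active = mean replicate inhibition at least 60% with every replicate also reaching 60%; inconclusive = only one of the two criteria is met; inactive = mean below 60% and not all replicates reaching 60%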;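 note: luciferase light reporting Pax8 driven TPO promoter activity; plate controls were median of neutral control wells for no effect and mitoxantrone controls for full effect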
TRPM1 prom inh: inhibitors of MITF-dependent TRPM1 promoter reporter, primary screen, cell-based, SK-MEL-5, single point, luciferase; inhibition, % at 12.5 µM; actives 0.83% (n = 330,000); AID 488899, 2010; SK-MEL-5 TRPM1 promoter luciferase, 24 h;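 active = mean inhibition across replicates of 60% or more, whatever share of single replicates reaches that level; inconclusive = some that reach 60%, reason not given; inactive = mean inhibition across replicates below 60%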
* = called active by the depositor; i = inactive; ? = inconclusive; . = no result given. Most compounds without a hit are left out; they make up all but 4% or so of the library.

SMILES | Wnt act | esBAF inh | MITF TRPM1 HTS | EWS-Fli inh | PAX8 reporter | TRPM1 prom inh
C[C@@H]1CCCCO[C@H](CN(C)Cc2ccncc2)[C@H](C)CN([C@H](C)CO)C(=O)c2cc(NC(=O)Nc3ccc4c(c3)OCO4)ccc2O1 | . | 2.8 | . | -1.1 | -3.0 | .
COc1cccc(-c2sc3ccc(OC)cc3c2-c2ccc(OCCN(C)C)cc2)c1 | -3.8 | -9.3 | -20.1 | 26.2 | 68.3* | 19.0
O=C(Nc1nccs1)[C@H]1[C@H](CO)[C@H]2Cn3c(cccc3=O)[C@@H]1N2C(=O)C1CCCCC1 | . | . | . | -6.2 | . | .
CC(C)CCn1cnc2c(cnn2-c2ccc(F)cc2)c1=O | . | 45.9* | 23.5 | . | . | -22.4
O=C(NC(=S)Nc1ccccc1)c1cccs1 | 29.1 | 77.7* | 100.8* | -64.5 | -68.8 | -94.3
C[C@@H]1CN([C@@H](C)CO)C(=O)c2cc(C#CC3(O)CCCC3)cnc2O[C@H]1CN(C)C(=O)CC1CC1 | . | 3.0 | . | -1.7 | . | .
CN(C)C(=O)C[C@H]1C=C[C@H](NC(=O)Nc2cccc(F)c2)[C@H](CO)O1 | . | -0.1 | . | 3.1 | -0.4 | .
C[C@@H]1CCCCO[C@H](CN(C)C(=O)Nc2ccc3c(c2)OCO3)[C@@H](C)CN([C@@H](C)CO)C(=O)c2cc(NS(=O)(=O)c3ccccc3)ccc2O1 | . | -9.3 | . | -47.2 | -21.5 | .
C[C@H]1CN([C@@H](C)CO)C(=O)Cc2cc(NC(=O)Nc3cccc4ccccc34)ccc2O[C@@H]1CN(C)C(=O)Nc1ccc2c(c1)OCO2 | . | 2.4 | . | -10.7 | 8.2 | .
CC(=O)NC(c1ccc2ccccc2c1)c1ccc2cccnc2c1O (stereo not drawn) | -0.3 | -44.9 | . | 40.1 | 92.7* | 49.4
Cn1c(NC(=O)/C=C/c2ccccc2)cc(=O)n(C)c1=O | 60.9* | . | 0.8 | . | -41.6 | -1.4
COc1cc(SC)ccc1C(=O)Nc1ccc(OCC(=O)N2CCOCC2)cc1 | -4.1 | 17.3 | 82.5* | -34.7 | -71.6 | -81.2
N/C(=N\OC(=O)c1ccc(F)cc1)c1ccccc1 | . | 34.2 | 32.9 | . | . | -30.8
CCc1ccc(/C(C)=N\Nc2ccc([N+](=O)[O-])cc2)cc1 | . | 44.0* | . | . | . | -52.4
C[C@H]1C=C(C(=O)NCc2ccccc2)O[C@@H](OCc2ccc(CO)cc2)C1 | 47.8* | -4.6 | 5.3 | 5.3 | -42.4 | -3.6
O=C(NCc1ccccc1)[C@@H]1N[C@@H]2c3ccc(-c4ccccc4)c(=O)n3C[C@@H]2[C@H]1CO | . | 0.3 | . | 9.8 | . | .
CCOc1c(Br)cc(CNc2ccc3c(c2)OCCO3)cc1OC | . | -32.2 | -56.0 | . | . | 55.5
CCCC#Cc1ccc([C@H]2[C@@H](C#N)N(C(=O)C3CCCCC3)[C@H]2CO)cc1 | . | 0.4 | . | 7.4 | 78.8* | .
N/C(=N\N=C\c1ccc(O)cc1)c1nonc1N | 49.4* | . | 65.2 | -88.2 | -188.0 | -59.7
COc1ccc2nc(Nc3nc(CSc4ccc(C)cc4)cc(=O)[nH]3)nc(C)c2c1 | -2.2 | 28.9* | 17.0 | 5.7 | -15.4 | -18.7
COC(=O)[C@@H](C)NC(=O)c1ccc2oc(CCc3ccccc3)nc2c1 | 38.0* | 65.7* | . | -104.4 | -110.9 | -77.9
CCOCCc1nnc(NC(=O)CCS(=O)(=O)c2ccccc2)s1 | -1.6 | -2.5 | -1.3 | -28.4 | 65.4* | 0.8
CCOC(=O)CSC1=NC(=O)/C(=C/c2ccc(Br)cc2)S1 | -1.7 | . | -54.1 | 7.0 | -31.2 | 53.5
COc1ccc(S(=O)(=O)Nc2ccc3c(c2)CC(=O)N([C@H](C)CO)C[C@H](C)[C@@H](CN(C)Cc2ccc(C(F)(F)F)cc2)O3)cc1 | . | 8.4 | . | 19.2 | 112.9* | .
COc1ccc(N(C(=O)CCl)C(C(=O)NCCc2ccccc2)c2cccs2)cc1Cl (stereo not drawn) | 0.8 | . | -84.7 | 68.4* | 104.2* | 85.6*
SMILES | Wnt act | esBAF inh | MITF TRPM1 HTS | EWS-Fli inh | PAX8 reporter | TRPM1 prom inh
O=C(COC(=O)C12CC3CC(CC(O)(C3)C1)C2)Nc1ccc(Cl)cc1F | 22.8 | 16.5 | 93.0* | -16.3 | -174.7 | -87.9
CCC(=O)Nc1ccc2c(c1)C(=O)N(C)C[C@@H](OC)[C@H](C)CN(Cc1ccccc1OC)[C@@H](C)CO2 | . | -0.9 | . | -6.2 | -1.4 | .
CC(C)c1ccc(NC(=O)c2snc3ccc(Cl)cc23)cc1 | 21.8 | ? | 120.1* | -58.2 | -85.4 | -112.0
O=S(=O)(Nc1cccc2ncccc12)c1cccs1 | . | 11.8 | . | . | . | 84.2*
C[C@@H]1CN([C@@H](C)CO)C(=O)c2cc(NC(=O)Nc3ccc4c(c3)OCO4)ccc2O[C@@H](C)CCCCO[C@@H]1CN(C)C(=O)CCCN(C)C | . | 0.7 | . | -4.9 | 5.0 | .
CN(C)c1ccc(C#Cc2ccc3cc(CCO)oc(=O)c3c2)cc1 | . | 32.2 | 127.7* | . | . | -118.2
Cc1noc(C(=O)Nc2ccc(F)c(Cl)c2)c1Cl | 7.4 | 49.1* | 25.0 | -63.4 | -24.0 | -23.3
COc1ccccc1-c1ccc2c(c1)O[C@@H](CN(C)C(=O)c1ccccc1)[C@@H](C)CN([C@H](C)CO)S2(=O)=O | . | -0.6 | . | -0.7 | 4.1 | .
Cc1cc(Br)ccc1NC(=O)CNC(=O)Cn1ncc(Cl)c(Cl)c1=O | -0.7 | . | -93.7 | 27.1 | 8.5 | 94.3*
Cc1cc(C)n2nc(SCC(=O)N3CCc4ccccc43)nc2n1 | -2.5 | . | -0.9 | . | -3.7 | 1.5
O=C(C1CC1)N1CCCCN2[C@H](CO)[C@@H](c3ccc(C#CC4CC4)cc3)[C@@H]2C1 | . | . | . | -8.9 | -13.5 | .
O=C(N/N=C/c1cc(Cl)ccc1O)C(=O)Nc1ccccc1OC(F)(F)C(F)F | . | . | -66.2 | -9.4 | 70.4* | 65.5*
COc1cccc(CNc2nc3cc(-c4ccc(F)cc4)sc3c(=O)n2C)c1OC | -1.1 | 7.7 | . | 4.2 | 20.7 | .
C[C@@H]1CCCCO[C@@H](CN(C)S(=O)(=O)c2cccs2)[C@H](C)CN([C@@H](C)CO)C(=O)c2cc(NC(=O)C3CCCCC3)ccc2O1 | . | 0.1 | . | 9.1 | . | .
O=C(c1ccc(Cl)c([N+](=O)[O-])c1)N1CCN(c2ccccn2)CC1 | 7.6 | . | -3.6 | -15.1 | 17.4 | 3.6
Cn1nnc2cc(NC(=O)Nc3ccccc3F)ccc21 | 50.1* | 22.2 | . | -10.0 | -155.0 | .
Cc1ccc(NC(=O)Nc2ccc3c(c2)CCC3)c(C)c1 | 2.5 | 7.1 | 23.0 | -35.6 | -2.4 | -23.5
CC(C)N1CC2(CC(c3ccccc3C(F)(F)F)=NO2)CN1C(=O)c1ccc(C(C)(C)C)cc1 (stereo not drawn) | -1.7 | -0.2 | . | 3.9 | 9.5 | .
O=C(CSc1ccccn1)Nc1nonc1[N+](=O)[O-] | -1.6 | 1.7 | -86.2 | . | 12.1 | 85.6*

High-throughput results deposited in PubChem BioAssay by Broad Institute.
